The panel holds about 79,000 compounds, 15% with a hit somewhere; the sample as a whole holds those more often. Activity calls are given as the source filed them. Rule as the data show it: active = growth inhibition above about 70%; inactive = the rest. Where a SMILES comes first, the peptide text is derived from it. [ ]: non-standard residue; d: D form. The star is where a group is joined. ξ: configuration not given here. X15 = COc1ccc(C(N*)c2ccc(OC)cc2)cc1; NMeF = CN[C@@H](Cc1ccccc1)C(=O)O; NMeD = CN[C@@H](CC(=O)O)C(=O)O; NMeV = CN[C@H](C(=O)O)C(C)C; ξNMeV = CNC(C(=O)O)C(C)C; Boc = CC(C)(C)OC(=O)*; ξNMeA = CNC(C)C(=O)O; ξV = CC(C)C(N)C(=O)O
experiment: NCI Yeast Anticancer Drug Screen. Data for the bub3 strain (AID 167); details: S. cerevisiae bub3 mutant strain, at 50.0 µM, active compounds read high
Summary of the method: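 In this screen, a yeast mutant lacking normal mitotic checkpoint function is challenged with compound. Relative growth versus vehicle gives the inhibition value.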

Row | SMILES | growth inhibition
1 | CC(C)(N=NC(C)(C)C(=O)NCCO)C(=O)NCCO | 2% (inactive)
2 | COc1ccc(OC)c(/C=C/c2ccc(NC(=O)C(Cl)(Cl)Cl)cc2)c1 | -2.55% (inactive)
3 | NC1=C(O)C(=O)C(c2ccccc2)O1 (stereo not given) | -8.9% (inactive)
4 | O=C(O)C(=O)Cc1ccccc1 | 0.85% (inactive)
5 | Br/C=C\Br | -12.8% (inactive)
6 | COc1ccc2c(c1O)-c1c(OC)c(OC)cc3c1[C@H](C2)[N+](C)(C)CC3 | -1.1% (inactive)
7 | Cc1ccccc1N(C(=O)C(=O)O)c1ccccc1C | -0.5% (inactive)
8 | CC(C)(C)NC(=O)NCc1ccccc1Cl | -0.75% (inactive)
9 | c1csc(-c2nccc3ccccc23)c1 | 7.7% (inactive)
10 | CC(/C=N\NC(=S)SCc1ccccc1)=N/N=C(N)N | 52.9% (inactive)
11 | O=C(O)COc1cc(-c2ccccc2)nc2ccc(F)cc12 | 3.1% (inactive)
12 | C/C(=C/C(C)O)c1ccccc1 (stereo not given) | -6.1% (inactive)
13 | CC1(C)N=C(N)N=C(N)N1CCCCc1ccccc1 | -71.8% (inactive)
14 | ClCCCCCCCCCCl | -13.2% (inactive)
15 | COc1cccc(/C=N/N(C)c2c([N+](=O)[O-])cc(C(F)(F)F)cc2[N+](=O)[O-])c1O | 3.7% (inactive)
16 | NC(CCCOS(=O)(=O)O)Cc1ccc2ccccc2c1 (stereo not given) | 3.55% (inactive)
17 | O=C(NNC(=O)c1ccc(Cl)cc1Cl)c1ccccc1 | -9.2% (inactive)
18 | O=C(OCC1OC(OCc2ccccc2)C(OC(=O)c2ccccc2)C1OC(=O)c1ccccc1)c1ccccc1 (stereo not given) | -13.5% (inactive)
19 | CN(CC#N)CC#N | 20.1% (inactive)
20 | O=C(O)C1CCC1C(=O)O (stereo not given) | 10.2% (inactive)

Row | SMILES | growth inhibition
21 | COc1ccc(C(NC(=O)C[C@@H](C(=O)N(C)C(C)C(=O)O)N(C)C(=O)[C@@H]2CCCN2C(=O)[C@H](C(C)C)N(C)C(=O)C(C(C)C)N(C)C(=O)[C@H](Cc2ccccc2)N(C)C(=O)C(NC(=O)OC(C)(C)C)C(C)C)c2ccc(OC)cc2)cc1 (stereo not given in full) (Boc-[ξV][NMeF][ξNMeV][NMeV]P[NMeD](X15)[ξNMeA]-OH) | -6.25% (inactive)
22 | CN1C(c2ccco2)NC(=O)C12CCN(Cc1ccccc1)CC2 (stereo not given) | 16.8% (inactive)
23 | Cc1ccc(S(=O)(=O)OCC2CC=CCC2COC(=O)c2ccc([N+](=O)[O-])cc2)cc1 (stereo not given) | 6.6% (inactive)
24 | Cc1cnc(Br)c(Br)c1 | 5.1% (inactive)
25 | COC(=O)/C=C(/C=C1/C(C#N)=C(N)N(c2ccc(Cl)cc2)C1(C)/C(=C/C(=O)OC)C(=O)OC)C(=O)OC (stereo not given) | 21.8% (inactive)
26 | CCOc1ccccc1/C=C1\NC(=O)NC1=O | 2.6% (inactive)
27 | O=C1c2ccccc2C(=O)c2c(NCCNC(=O)C3CCCN3)ccc(NCCNC(=O)C3CCCN3)c21 (stereo not given) | -3.7% (inactive)
28 | COc1ccc([B-]23OCC[N+]2(CNC(=O)c2ccccc2O)CCO3)cc1 (stereo not given) | 7.3% (inactive)
29 | COCC(=O)C(C(C)=O)C(c1ccc2c(c1)OCO2)C(C(C)=O)C(=O)COC (stereo not given) | -5.75% (inactive)
30 | C=CCNC(=O)N(CCCCC(NC(C)=O)C(=O)NCc1ccccc1)Cc1ccccc1 (stereo not given) | 16.4% (inactive)
31 | CC(C)c1ccccc1OC(=O)NC1CCCCC1 | 14.7% (inactive)
32 | Cc1ccc(NC(=S)N2CCCCC2C)cc1C (stereo not given) | 16.6% (inactive)
33 | CC1C2c3ccccc3C(c3ccccc32)C1CN1C(CCO)COC1c1ccccc1 (stereo not given) | 1.4% (inactive)
34 | CN1CCn2c(Br)ccc2C1=O | 2.65% (inactive)
35 | CCC(C)(C)C1CCCCC1OC(C)=O (stereo not given) | 2.9% (inactive)
36 | O=C(/C=C\c1ccc(Cl)cc1)c1ccccc1 | 12.7% (inactive)
37 | O=C1C(Br)=C(Br)C(=O)C2=C1C1c3ccccc3C2c2ccccc21 | 98.2% (active)
38 | NC(N)=NS(=O)(=O)c1ccc(N)cc1 | 13.3% (inactive)
39 | CSC1(C)C(=O)Nc2ccc(C(F)(F)F)cc21 (stereo not given) | -6.15% (inactive)
40 | O=C1OCC2Cc3ccccc3C(c3ccccc3)=C12 (stereo not given) | 11.3% (inactive)

Reference: PubChem BioAssay (NCI)
